# Experimental data reported in PubChem BioAssay (NCATS).
# Inconclusive results are not listed. Where a call stands in place of a potency, no number is given. Activity calls are given as the source filed them. Calls follow the shape of the dose curve; as a rule, active = well fitted cell-killing curve with a large enough effect; inconclusive = small, poorly fitted or top-dose-only effect; inactive = flat fitted curve, though single readings scatter.
# Experiment: Cell Viability - LYMP2-013 (AID 970); also: nearly all actives have a fitted effect of over 55% in size
# Conditions: LYMP2-013 lymphoblastoid cells viability; series mostly up to 92.2 µM
# From the text: NIH Chemical Genomics Center [NCGC]
# NIH Molecular Libraries Screening Centers Network [MLSCN]
# National Institutes of Environmental Health Sciences [NIEHS]
# National Toxicology Program [NTP]
# We have developed a 1536-well cell-based assay for quantitative high throughput screening (qHTS) against a number of cell lines to determine in vitro cytotoxicity of small molecules. This particular assay uses a human lymphoblastoid cell line (LYMP2-013) purchased from Coriell Institute for Medical Research.
# NCGC Assay Protocol Summary:
# The CellTiter-Glo luminescent cell viability assay (Promega) is a homogeneous method to measure the number of viable cells in culture. The end point readout of this assay is based on quantitation of intracellular ATP, an indicator of metabolic activity, using the luciferase reaction. Luciferase catalyzes the oxidation of beetle Luciferin to oxyluciferin and light in the presence of ATP. The luminescent signal is proportional to amount of ATP present.
# Using the CellTiter-Glo luminescent cell viability assay, the amount of cellular ATP was measured in the lymphoblastoid cell line with complete culture medium following compound treatment for 24 hours. The assay was performed in opaque white Kalypsys 1536-well plates. In the screen, tetraoctylammonium bromide was used as positive control. Library compounds were measured for their ability to cause acute toxicity in the cell line, as reflected by a decrease in intracellular ATP levels, in a concentration-dependent manner. […] AC50 values were determined from concentration-response data modeled with the standard Hill equation.
# qHTS protocol for CellTiter Glo lymphoblastoid cellular assay
# [Step] [Parameter] [Value] [Description]
# 1. Reagent; 5 uL; 2500 lymphoblastoid cells/well
# 2. Time; 5 hr; 37 C incubation
# 4. Controls; 23 nL; Tetraoctylammonium bromide 6.4pM to 92 uM
# 5. Time; 24 hr; 37 C incubation
# 6. Reagent; 5 uL; CellTiter Glo reagent
# 7. Time; 30 min; Room Temperature
# 8. Detection; Luminescence; Viewlux plate reader
# Keywords: cell viability, cytotoxicity, lymphoblastoid cell line, luminescence, NTPHTS, NTPHTS_NCGC, NIEHS, DSSTox, MLSMR, MLSCN, NIH Roadmap, qHTS, NCGC
# Potency is read from the fitted curve at half-maximal effect.
row,Structure (SMILES),Potency
1,O=C(O)COc1ccccc1,inactive
2,O=[N+]([O-])c1c2ccccc2cc2ccccc12,inactive
3,CCOP(=O)(NC(C)C)Oc1ccc(SC)c(C)c1 (stereo unspecified),inactive
4,COc1ccc(C(c2ccc(OC)cc2)C(Cl)(Cl)Cl)cc1,inactive
5,CCCCC(CC)COC(=O)c1ccccc1C(=O)OCC(CC)CCCC (stereo unspecified),inactive
6,C=CC(=O)NCNC(=O)C=C,inactive
7,CCCCOC(=O)c1ccccc1C(=O)OCc1ccccc1,inactive
8,CN(C)NC(=O)CCC(=O)O,inactive
9,CCOCCOC(C)=O,inactive
10,O=S(=O)(c1ccc(Cl)cc1)c1ccc(Cl)cc1,inactive
11,C1CCC(NC2CCCCC2)CC1,inactive
12,CCCCCCCCc1ccc(O)cc1,inactive
13,CC(C)(O)C(=O)Nc1ccc([N+](=O)[O-])c(C(F)(F)F)c1,inactive
14,CN(C)[C@@H]1C(=O)C(C(N)=O)=C(O)[C@@]2(O)C(=O)C3=C(O)c4c(O)cccc4[C@@](C)(O)[C@H]3[C@H](O)[C@@H]12,inactive
15,Nc1ccc([N+](=O)[O-])cc1,inactive
16,c1cc2ccc3cccc4ccc(c1)c2c34,inactive
17,O=[N+]([O-])c1c(Cl)c(Cl)cc(Cl)c1Cl,inactive
18,Cc1cc(O)ccc1Cl,inactive
19,O=C(O)C(Cl)Cl,inactive
20,COC(C)(C)CCCC(C)C/C=C/C(C)=C/C(=O)OC(C)C (stereo unspecified),inactive
21,Nc1ccc(Cl)cc1N,inactive
22,O=[N+]([O-])c1cc([N+](=O)[O-])c2ccccc2c1,inactive
23,Nc1ccc(Sc2ccc(N)cc2)cc1,inactive
24,CC(=O)[O][Hg][c]1ccccc1,631 nM (active)
25,Nc1ccc(Cl)cc1,inactive
26,OCCCBr,inactive
